This is an account of results in PubChem BioAssay (NCATS).

Results filed as inconclusive are left out. Active and inactive are the calls of the source. Calls follow the shape of the dose curve; as a rule, active = well fitted inhibition curve with a large enough effect; inconclusive = small, poorly fitted or top-dose-only effect; inactive = flat fitted curve, though single readings scatter.

Holding throughout (experiment): qHTS profiling for inhibitors of Plasmodium falciparum proliferation (AID 504749); also: nearly all actives have a fitted effect of over 60% in size
Common to all, as to details: P. falciparum in erythrocytes, SYBR Green DNA, 72 h; series mostly up to 28.7 µM

For one test, the system named is CP265. The method, boiled down:
(§1)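 Fluorescence of SYBR Green-bound parasite DNA, read at 485/535 nm, served as the growth measure. Infected erythrocytes were cultured with compound 72 h; artemisinin (0.29 uM) and DMSO wells defined the normalization range.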

A further test deals with CP266. The method, boiled down:
as §1

In the next test the test system is CP268. A digest of the protocol: as §1
Another test concerns CP269. A digest of the protocol:
as §1

In the next test the test system is CP286. A digest of the protocol: as §1
In another test the test system is CP291. A digest of the protocol: as §1
The subject of another test is CP305. A digest of the protocol: as §1
The next test relates to CP315. A digest of the protocol: as §1
Another test concerns CP325. A digest of the protocol:
as §1

A further test has as its system CP329. A digest of the protocol: as §1
The test system of the next test is CP335. The method, boiled down:
as §1

Another test has as its system DFO2036. A digest of the protocol: as §1
The next test deals with DIV14. The method, boiled down:
as §1

A further test concerns DIV17. The method, boiled down: as §1
A further test deals with Dd2. A digest of the protocol: as §1
The test system of the next test is ECU. A digest of the protocol:
as §1

The next test has as its system FAB9. The method, boiled down: as §1
Another test relates to GB4. A digest of the protocol: as §1
A further test relates to CP297. The method, boiled down:
as §1

A further test relates to DIV30. A digest of the protocol:
as §1
Potency is read from the fitted curve at half-maximal effect.

Take `CCCCCCCCCCCCCC(=O)OC(C)C`: the Potency result with CP265, in the test on CP266, in the test with CP268, in the test on CP269, with CP286 and in the test with CP291 was “inactive” throughout. The Potency result with CP305, in the test on CP315, in the test on CP325, in the test with CP329, in the test with CP335 and in the test with DFO2036 was “inactive” in each case. The Potency result in the test with DIV14, in the test with DIV17, with Dd2, in the test with ECU, in the test on FAB9 and in the test on GB4 was “inactive” throughout.

Take `CC(C)Cc1ccc(CC(=O)O)cc1`: the Potency result in the test with CP265, in the test on CP266, in the test with CP268, in the test on CP269, in the test with CP286 and in the test with CP291 was “inactive” in each case. The Potency entry in the test on CP297, with CP305, with CP325, in the test on CP329, with CP335 and in the test on DFO2036 was “inactive” throughout. Besides, the Potency result in the test on DIV14, with DIV17, in the test with DIV30, with Dd2, in the test with ECU and with FAB9 was “inactive” throughout. Besides, the Potency entry in the test with GB4 is “inactive”.

In the case of `O=C1C(CCS(=O)c2ccccc2)C(=O)N(c2ccccc2)N1c1ccccc1` (stereo not given), the Potency entry with CP265, in the test with CP266, in the test on CP268, in the test on CP269, with CP286 and with CP291 was “inactive” throughout. Besides, the Potency result with CP297, with CP305, with CP325, in the test with CP329, in the test with CP335 and in the test on DFO2036 was “inactive” in each case. The Potency entry in the test with DIV14, in the test on DIV17, in the test on DIV30, with Dd2, with ECU and with FAB9 was “inactive” throughout. Further, the Potency entry in the test with GB4 is “inactive”.

As to `CCOc1ccccc1OCCN[C@H](C)Cc1ccc(OC)c(S(N)(=O)=O)c1`, the Potency entry in the test with CP265, in the test on CP266, in the test with CP268, in the test with CP269, in the test on CP286 and in the test on CP291 was “inactive” throughout. The Potency entry with CP297, in the test on CP305, with CP315, in the test on CP325, with CP329 and in the test on CP335 was “inactive” each time. For the same compound, the Potency entry with DFO2036, in the test on DIV14, in the test with DIV30, with Dd2, with ECU and in the test with FAB9 was “inactive” in each case.

Turning to `CCCCNc1ccc(C(=O)OCCOCCOCCOCCOCCOCCOCCOCCOCCOC)cc1`, the Potency entry in the test on CP265, in the test on CP266, in the test on CP268, with CP269, in the test with CP286 and in the test with CP291 was “inactive” throughout. In addition, the Potency entry with CP297, with CP305, in the test with CP325, in the test on CP329, in the test with CP335 and in the test on DFO2036 was “inactive” in each case. Moreover, the Potency entry in the test on DIV17, in the test on DIV30, with Dd2, in the test with ECU, in the test with FAB9 and in the test with GB4 was “inactive” each time.

In the case of `O=C(Nc1ccc([N+](=O)[O-])cc1)Nc1ccc([N+](=O)[O-])cc1`, the Potency result in the test with CP265, in the test on CP266, in the test on CP268, in the test on CP269, with CP291 and in the test with CP297 was “inactive” each time. Moreover, the Potency result with CP305, in the test on CP315, with CP325, with CP329, in the test with DFO2036 and in the test with DIV17 was “inactive” throughout. Further, the Potency entry with DIV30, in the test on ECU, in the test with FAB9 and in the test with GB4 was “inactive” in each case. Moreover, the Potency was 3.16 µM (active) in the test on CP286 and 4.78 µM (active) with CP335.

Turning to `COc1cc([C@H]2Oc3cc([C@H]4Oc5cc(O)cc(O)c5C(=O)[C@@H]4O)ccc3O[C@@H]2CO)ccc1O`, the Potency result in the test with CP265, in the test on CP266, in the test with CP268, in the test on CP269, in the test on CP286 and in the test with CP291 was “inactive” each time. Further, the Potency result with CP297, with CP305, in the test with CP315, with CP325, with CP329 and in the test on CP335 was “inactive” throughout. The Potency result in the test on DFO2036, in the test on Dd2, in the test with ECU and in the test on FAB9 was “inactive” throughout. Also, in the test with DIV30, the Potency was 19 µM (active).

As for `C=CCN1CCc2nc(N)sc2CC1`, the Potency result in the test on CP265, with CP266, with CP268, in the test with CP269, with CP286 and with CP291 was “inactive” in each case. Moreover, the Potency result with CP297, in the test with CP305, with CP315, in the test on CP325, with CP329 and in the test with DFO2036 was “inactive” each time. Further, the Potency result in the test on DIV14, with DIV17, in the test on DIV30, in the test with Dd2, in the test on ECU and with FAB9 was “inactive” throughout. Moreover, the Potency result with GB4 was “inactive”.

As to `c1ccc(CC2=NCCN2)cc1`, the Potency result in the test with CP265, in the test on CP266, in the test with CP268, in the test with CP269, in the test on CP286 and in the test with CP291 was “inactive” in each case. Moreover, the Potency result in the test with CP297, with CP305, with CP315, in the test with CP325, in the test with CP329 and with DFO2036 was “inactive” throughout. The Potency result in the test on DIV14, with DIV17, in the test on DIV30, with Dd2, in the test on ECU and in the test on FAB9 was “inactive” in each case. Further, the Potency entry with GB4 was “inactive”.

For `CCCCC(CC)COC(=O)c1ccc(N(C)C)cc1` (stereo not given), the Potency entry with CP265, in the test on CP266, in the test on CP268, in the test with CP269, with CP286 and with CP291 was “inactive” in each case. In addition, the Potency result in the test with CP297, with CP305, in the test on CP315, in the test with CP325, in the test with CP329 and in the test with CP335 was “inactive” throughout. Besides, the Potency result in the test with DFO2036, in the test on DIV17, in the test on DIV30, in the test with Dd2, in the test on ECU and in the test with FAB9 was “inactive” each time. Moreover, in the test with GB4, the Potency result was “inactive”.

For the compound `CC(=O)NCCCCCC(=O)O`, the Potency entry in the test on CP265, with CP266, in the test on CP268, with CP269, in the test with CP286 and with CP291 was “inactive” each time. Moreover, the Potency result in the test on CP297, in the test on CP305, with CP315, in the test with CP325, in the test with CP329 and in the test with CP335 was “inactive” in each case. In addition, the Potency entry in the test on DFO2036, in the test on DIV14, with DIV30, in the test on Dd2, in the test with ECU and in the test on FAB9 was “inactive” throughout. For the same compound, the Potency entry with GB4 was “inactive”.

With `CC1(COc2ccc(CC3SC(=O)NC3=O)cc2)CCCCC1` (stereo not given), the Potency entry with CP265, in the test on CP266, in the test on CP268, in the test on CP269, with CP286 and in the test on CP291 was “inactive” throughout. Moreover, the Potency result in the test on CP305, in the test on CP315, in the test with CP325, with CP329, with CP335 and with DFO2036 was “inactive” each time. Besides, the Potency entry with DIV14, with DIV30, in the test on Dd2, in the test with ECU, with FAB9 and with GB4 was “inactive” each time.

Turning to `O=C(O)CCC(=O)Nc1ccc(S(=O)(=O)Nc2nccs2)cc1`, the Potency entry with CP265, with CP266, in the test on CP268, in the test on CP269, in the test with CP286 and in the test with CP291 was “inactive” each time. For the same compound, the Potency entry in the test with CP297, with CP305, in the test on CP315, in the test on CP329, with CP335 and with DFO2036 was “inactive” throughout. Also, the Potency entry in the test with DIV14, in the test on DIV17, in the test on DIV30, with Dd2, with ECU and in the test on FAB9 was “inactive” each time. In the test on GB4, the Potency entry was “inactive”.

For the compound `CC(C)=CCOc1ccc(/C=C/C(=O)c2ccc(OCC=C(C)C)cc2OCC(=O)O)cc1`, the Potency entry in the test on CP265, in the test on CP266, in the test with CP268, with CP269, with CP286 and with CP291 was “inactive” throughout. Besides, the Potency entry in the test with CP297, with CP305, in the test with CP315, in the test with CP325, in the test on CP329 and in the test on DFO2036 was “inactive” throughout. Further, the Potency result in the test with Dd2, in the test with ECU and in the test on FAB9 was “inactive” each time.
